± gives the uncertainty stated by the source.

One assay deals with HEK293T-Rex XBP1-RLuc. The assay can be described thus: XBP1-RLuc splicing reporter activation, triplicate, relative to 500 nM thapsigargin (% of thapsigargin); higher = stronger IRE1/XBP1s reporter activation. The settings on record: 6.8 µM; 18 h; screen: confirmation. As to the method: (§1)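 HEK293T-Rex cells stably expressing the ERSE-firefly luciferase (BiP promoter, ATF6-preferring) or XBP1-splicing Renilla luciferase (IRE1/XBP1s) reporter, 1536-well plates, compound at 6.8 µM for 18 hr at 37 °C; luminescence read […] and expressed as % activation = 100*(compound - median DMSO)/(median 500 nM thapsigargin - median DMSO). Primary screen was single-pass; confirmation screen in triplicate (mean ± SD).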

In another assay the test system is HEK293T-Rex ERSE-FLuc. The assay can be described thus: ERSE-FLuc reporter activation, triplicate confirmation, relative to 500 nM thapsigargin (% of thapsigargin); higher = stronger ATF6/ERSE reporter activation. The settings on record: 6.8 µM; 18 h; screen: confirmation. As to the method: as §1

Take `N#Cc1c(NC(=O)/C=C/c2ccco2)sc2c1CCCC2`: the “XBP1-RLuc splicing reporter activation” value in the assay with HEK293T-Rex XBP1-RLuc is 11.3 ± 1.3. In the assay with HEK293T-Rex ERSE-FLuc, the ERSE-FLuc reporter activation came to 29.4 ± 2.5.
As to `CCCNC(=O)c1cc(-c2cccs2)on1`, the “XBP1-RLuc splicing reporter activation” value in the assay on HEK293T-Rex XBP1-RLuc stood at 5.97 ± 0.33. The same compound displayed an ERSE-FLuc reporter activation in the assay on HEK293T-Rex ERSE-FLuc of 51.5 ± 5.4.
As to `CCOC(=O)c1sc(NC(=O)c2cccc3ccccc23)nc1C`, the “XBP1-RLuc splicing reporter activation” value with HEK293T-Rex XBP1-RLuc amounted to 2.85 ± 0.37. Moreover, the ERSE-FLuc reporter activation in the assay with HEK293T-Rex ERSE-FLuc was 27.3 ± 2.2.
For `COc1cccc(/C=N\NC(=O)c2n[nH]c3c2CCC3)c1`, the “XBP1-RLuc splicing reporter activation” value with HEK293T-Rex XBP1-RLuc amounted to 2.25 ± 1. For the same compound, in the assay with HEK293T-Rex ERSE-FLuc, the ERSE-FLuc reporter activation amounted to 26.1 ± 2.5.
`C=CCNC(=O)c1cc(-c2ccc(F)cc2)on1`: in the assay on HEK293T-Rex XBP1-RLuc, the “XBP1-RLuc splicing reporter activation” value is 1.92 ± 2.1. This compound also returned an ERSE-FLuc reporter activation in the assay on HEK293T-Rex ERSE-FLuc of 25.1 ± 4.7.
On to `Cc1nc(-c2ccc(C(=O)Nc3ccc(O)cc3)cc2)cs1`, for which, in the assay on HEK293T-Rex XBP1-RLuc, the “XBP1-RLuc splicing reporter activation” value was found to be 19.3 ± 0.19. For the same compound, the ERSE-FLuc reporter activation with HEK293T-Rex ERSE-FLuc is 31.8 ± 7.4.
On to `O=C(N/N=C/c1cccc(Cl)c1Cl)c1ccccc1O`, for which the “XBP1-RLuc splicing reporter activation” value in the assay with HEK293T-Rex XBP1-RLuc stood at 6.36 ± 0.63. In addition, the ERSE-FLuc reporter activation in the assay with HEK293T-Rex ERSE-FLuc worked out at 25.3 ± 1.4.
In the case of `COc1ccccc1OCC(=O)Nc1cc(C)ccc1O`, in the assay on HEK293T-Rex XBP1-RLuc, the “XBP1-RLuc splicing reporter activation” value amounted to 19.6 ± 1.9. In addition, the ERSE-FLuc reporter activation in the assay on HEK293T-Rex ERSE-FLuc worked out at 33.1 ± 6.4.
For `N#C/C(=C/c1ccc(O)c(O)c1)c1nc2ccccc2s1`, the “XBP1-RLuc splicing reporter activation” value in the assay with HEK293T-Rex XBP1-RLuc was determined as 19.7 ± 0.5. In the assay with HEK293T-Rex ERSE-FLuc, this compound had an ERSE-FLuc reporter activation of 51.2 ± 8.1.
As for `COc1cccc(C(=O)Nc2sc3c(c2C#N)CC(C)CC3)c1` (configuration not stated), the “XBP1-RLuc splicing reporter activation” value in the assay with HEK293T-Rex XBP1-RLuc turned out to be 3.54 ± 0.93. This compound also registered an ERSE-FLuc reporter activation in the assay with HEK293T-Rex ERSE-FLuc of 28 ± 5.5.
The corresponding values for `CCCCCC(=O)Nc1ccc(C(=O)Nc2ccccc2O)cc1` are 9.29 ± 0.42 and 44.9 ± 11.
For the compound `CCCCCOc1ccc(N/C(N)=N/c2nc(C)cc(C)n2)cc1`, the “XBP1-RLuc splicing reporter activation” value with HEK293T-Rex XBP1-RLuc is 159 ± 6.3. In the assay with HEK293T-Rex ERSE-FLuc, this compound gave an ERSE-FLuc reporter activation of 110 ± 12.
For the compound `Cc1ccc(O)c(NC(=O)c2cc(-c3ccc(O)cc3)on2)c1`, in the assay on HEK293T-Rex XBP1-RLuc, the “XBP1-RLuc splicing reporter activation” value worked out at 22.4 ± 1.8. Also, in the assay on HEK293T-Rex ERSE-FLuc, the ERSE-FLuc reporter activation stood at 54.1 ± 9.
The corresponding values for `CCc1ccc(NC(=O)/C=C/c2ccco2)cc1` are 4.88 ± 0.83 and 29.1 ± 4.
Consider `COc1ccc(-n2nnnc2SCC(N)=O)c(OC)c1`, for which the “XBP1-RLuc splicing reporter activation” value in the assay on HEK293T-Rex XBP1-RLuc stood at 13.9 ± 1.2. In the assay on HEK293T-Rex ERSE-FLuc, this compound returned an ERSE-FLuc reporter activation of 34.5 ± 5.7.
On to `N#C/C(=C\c1ccc(O)c(O)c1)c1nc2ccccc2[nH]1`, for which the “XBP1-RLuc splicing reporter activation” value in the assay with HEK293T-Rex XBP1-RLuc stood at 12.6 ± 0.2. In the assay on HEK293T-Rex ERSE-FLuc, the ERSE-FLuc reporter activation was determined as 34.3 ± 1.3.
For the compound `Oc1ccc(/C=N/Nc2cccc3cccnc23)c(O)c1`, the “XBP1-RLuc splicing reporter activation” value in the assay with HEK293T-Rex XBP1-RLuc amounted to 26 ± 1.3. This compound yielded an ERSE-FLuc reporter activation in the assay with HEK293T-Rex ERSE-FLuc of 40.8 ± 12.
For the compound `CC1(C)Cc2ccccc2/C(=C/C(=O)C(=O)N/N=C/c2ccc(O)c(O)c2)N1`, the “XBP1-RLuc splicing reporter activation” value with HEK293T-Rex XBP1-RLuc worked out at 16.2 ± 2.9. This compound also came in with an ERSE-FLuc reporter activation with HEK293T-Rex ERSE-FLuc of 30.1 ± 8.7.
For `COc1ccc(N(C(=O)c2ccccc2)S(=O)(=O)c2cc(OC)ccc2OC)cc1`, in the assay with HEK293T-Rex XBP1-RLuc, the “XBP1-RLuc splicing reporter activation” value is 59.2 ± 7.4. This compound returned an ERSE-FLuc reporter activation in the assay with HEK293T-Rex ERSE-FLuc of 103 ± 9.2.
For `COc1ccc(/C=C(\C#N)c2nc3ccccc3n2C)cc1`, the “XBP1-RLuc splicing reporter activation” value in the assay on HEK293T-Rex XBP1-RLuc was -0.499 ± 0.016. Further, the ERSE-FLuc reporter activation in the assay with HEK293T-Rex ERSE-FLuc turned out to be 38.1 ± 7.2.
For `O=[N+]([O-])c1ccccc1N/N=C/c1ccc(O)c(O)c1`, the “XBP1-RLuc splicing reporter activation” value in the assay on HEK293T-Rex XBP1-RLuc stood at 10.3 ± 1.3. This compound also yielded an ERSE-FLuc reporter activation in the assay on HEK293T-Rex ERSE-FLuc of 43.3 ± 6.8.
For the compound `CN(C)c1ccc(/C=C/C(=O)NC(=O)c2ccccc2OC(=O)c2ccccc2)cc1`, the “XBP1-RLuc splicing reporter activation” value with HEK293T-Rex XBP1-RLuc is 0.481 ± 0.46. Besides, the ERSE-FLuc reporter activation in the assay on HEK293T-Rex ERSE-FLuc was determined as 26.9 ± 8.8.
On to `O=C(CC(=O)Nc1ccc2nc3n(c(=O)c2c1)CCCCC3)NCc1ccco1`, for which, in the assay on HEK293T-Rex XBP1-RLuc, the “XBP1-RLuc splicing reporter activation” value is 22.3 ± 2.9. The ERSE-FLuc reporter activation with HEK293T-Rex ERSE-FLuc was determined as 28 ± 11.
The matching figures for `N#Cc1c(NC(=O)c2ccc3c(c2)OCO3)sc2c1CCCC2`: 2.57 ± 0.57 and 28.7 ± 6.8.
Regarding `O=c1cc(-c2ccc(O)c(O)c2)oc2ccccc12`, the “XBP1-RLuc splicing reporter activation” value with HEK293T-Rex XBP1-RLuc was found to be 20.6 ± 1.5. Also, the ERSE-FLuc reporter activation with HEK293T-Rex ERSE-FLuc was determined as 42.2 ± 12.
The matching figures for `Cc1cc(C)nc(/N=C(\N)Nc2ccc(OCCC(C)C)cc2)n1`: 101 ± 1.1 and 58.2 ± 6.3.
For the compound `COc1ccc(/C=C2\SC(=O)NC2=Nc2ccc(C)cc2)c(OC)c1`, the “XBP1-RLuc splicing reporter activation” value with HEK293T-Rex XBP1-RLuc was 6.33 ± 0.42. In the assay on HEK293T-Rex ERSE-FLuc, this compound registered an ERSE-FLuc reporter activation of 26.8 ± 1.3.
For `CCOc1cccc(C(=O)Nc2ccc(-c3nc4ccc(C(=O)c5ccccc5)cc4[nH]3)cc2)c1`, the “XBP1-RLuc splicing reporter activation” value with HEK293T-Rex XBP1-RLuc was determined as 94 ± 5. Further, the ERSE-FLuc reporter activation in the assay on HEK293T-Rex ERSE-FLuc is 28.6 ± 4.7.
As to `COc1cc(/C=C/c2ccc(O)c(OC)c2)ccc1O`, the “XBP1-RLuc splicing reporter activation” value with HEK293T-Rex XBP1-RLuc came out at 31.8 ± 2.2. In the assay with HEK293T-Rex ERSE-FLuc, this compound had an ERSE-FLuc reporter activation of 35.9 ± 9.1.
In the case of `Cc1ccc(O)c(N/C=C/C(=O)c2ccc(F)cc2)c1`, the “XBP1-RLuc splicing reporter activation” value in the assay with HEK293T-Rex XBP1-RLuc is 10.3 ± 7.9. For the same compound, the ERSE-FLuc reporter activation in the assay with HEK293T-Rex ERSE-FLuc came out at 140 ± 17.
The matching figures for `O=c1[nH]c(/C=C2\C=Nc3ccccc32)c(O)n1-c1cccc(Cl)c1`: 47.9 ± 7.7 and 58.7 ± 9.3.
`CCC(=O)N(Cc1cc2cc(C)ccc2n2nnnc12)C1CCCC1`: the “XBP1-RLuc splicing reporter activation” value in the assay with HEK293T-Rex XBP1-RLuc is 4.74 ± 0.41. This compound yielded an ERSE-FLuc reporter activation in the assay with HEK293T-Rex ERSE-FLuc of 33.5 ± 2.4.
With `CCCNc1ccnc(N2CCc3ccccc3C2)n1`, the “XBP1-RLuc splicing reporter activation” value in the assay on HEK293T-Rex XBP1-RLuc is -1.35 ± 0.17. The compound also gave an ERSE-FLuc reporter activation with HEK293T-Rex ERSE-FLuc of 25.7 ± 11.
The corresponding values for `CC(=Nc1ccc(O)cc1)c1sc2ccccc2c1O` are 15.7 ± 4.1 and 27.4 ± 4.2.
For the compound `N#C/C(=C\c1ccc(O)c(O)c1)C(=O)Nc1ccccc1`, in the assay with HEK293T-Rex XBP1-RLuc, the “XBP1-RLuc splicing reporter activation” value was 13.3 ± 0.68. Besides, the ERSE-FLuc reporter activation with HEK293T-Rex ERSE-FLuc was 29.5 ± 5.4.
Consider `CCCNC(=O)c1cc(-c2ccc(F)cc2)on1`, for which the “XBP1-RLuc splicing reporter activation” value in the assay on HEK293T-Rex XBP1-RLuc was determined as 4.12 ± 0.34. In the assay on HEK293T-Rex ERSE-FLuc, this compound yielded an ERSE-FLuc reporter activation of 42 ± 5.5.

The values above are taken from the supplement of paper PMC4954754.
